Laboratory results from PMC4336329 (PLoS ONE, 2015).
The whole screen tested about 310,000 compounds, of which about 14,000 (4.5%) showed an effect of 50% or more. The effect is printed as a negative number. The list comes from a sample in which strong results are over-represented; it also holds similar structures and randomly drawn compounds.

Biological target: human ether-à-go-go-related gene (hERG) potassium channel (human, UniProt Q12809)
Test: primary screen, population patch clamp on CHO cells stably expressing hERG; higher = less effect of the substance
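Also: peak tail current of the secondary pulse compared with the same well before compound.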

Sequence of human ether-à-go-go-related gene (hERG) potassium channel (Q12809 whole entry, looked up): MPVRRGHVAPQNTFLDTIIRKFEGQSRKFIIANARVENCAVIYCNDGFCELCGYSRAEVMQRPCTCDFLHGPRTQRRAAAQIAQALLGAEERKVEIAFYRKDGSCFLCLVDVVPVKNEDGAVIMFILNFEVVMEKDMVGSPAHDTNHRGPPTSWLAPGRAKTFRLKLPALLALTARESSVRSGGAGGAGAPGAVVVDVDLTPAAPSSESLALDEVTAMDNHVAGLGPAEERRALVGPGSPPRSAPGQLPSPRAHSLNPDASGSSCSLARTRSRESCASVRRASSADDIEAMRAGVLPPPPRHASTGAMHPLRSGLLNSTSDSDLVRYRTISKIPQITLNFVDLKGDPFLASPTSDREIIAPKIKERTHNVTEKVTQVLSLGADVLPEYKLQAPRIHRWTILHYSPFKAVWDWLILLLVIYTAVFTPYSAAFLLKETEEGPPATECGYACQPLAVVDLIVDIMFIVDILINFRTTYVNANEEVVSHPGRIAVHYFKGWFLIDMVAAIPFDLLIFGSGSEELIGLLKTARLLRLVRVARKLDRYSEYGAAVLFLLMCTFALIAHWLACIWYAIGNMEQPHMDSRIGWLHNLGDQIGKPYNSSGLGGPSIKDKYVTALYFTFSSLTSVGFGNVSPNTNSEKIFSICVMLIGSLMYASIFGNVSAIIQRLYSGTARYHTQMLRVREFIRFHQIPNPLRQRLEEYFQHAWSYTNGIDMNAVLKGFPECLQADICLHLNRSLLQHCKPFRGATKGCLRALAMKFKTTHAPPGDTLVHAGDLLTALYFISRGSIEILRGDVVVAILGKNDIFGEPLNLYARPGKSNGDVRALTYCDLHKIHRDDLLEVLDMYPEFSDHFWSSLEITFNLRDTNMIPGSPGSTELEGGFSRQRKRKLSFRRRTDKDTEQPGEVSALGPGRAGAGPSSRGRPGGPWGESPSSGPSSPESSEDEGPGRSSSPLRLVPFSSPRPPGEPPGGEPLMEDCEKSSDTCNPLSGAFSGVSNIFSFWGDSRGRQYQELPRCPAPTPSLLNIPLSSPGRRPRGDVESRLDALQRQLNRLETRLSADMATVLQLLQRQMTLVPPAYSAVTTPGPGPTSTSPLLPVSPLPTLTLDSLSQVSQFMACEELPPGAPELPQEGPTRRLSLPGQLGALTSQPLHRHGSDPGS

Structure (SMILES) | hERG current change (%, negative = inhibition) at 10uM
COc1ccc(NC(=O)[C@@H]2CC=C[C@@H]3CCN(Cc4ccccc4)C(=O)[C@@H]32)cc1 | -8.12%
CCOP(=O)(c1ccccc1)c1nc(-c2ccccc2C)oc1N1CCCCC1 (stereo not shown) | 0.633%
Cc1ccc2cc(CN(CCCN(C)C)C(=S)NCc3ccccc3)c(=O)[nH]c2c1C | -50.3%
Cc1cccc(C2NC(c3cccc(C)c3)C(C)C(=O)C2C)c1 (stereo not shown) | 8.92%
COc1ccc(C(CNC(=O)c2cccc(S(=O)(=O)Nc3ccccc3OC)c2)N2CCCC2)cc1 (stereo not shown) | -56.6%
Cc1nc2cc(F)ccc2n1C1CCN(S(=O)(=O)c2ccccc2)CC1 | -48.6%
N#Cc1ccc(C(=O)Nc2ccc(S(=O)(=O)NC3=NCCCCC3)cc2)cc1 | -1.54%
O=C1c2ccccc2C(=O)N1CSc1nnnn1-c1ccccc1 | -3.73%
C=CCn1c(SCC(=O)N2CCCC2)nc2c([nH]c3ccccc32)c1=O | -29.6%
COc1cccc(SCc2noc(C(=O)NCC3CCCO3)c2C(=O)O)c1 (stereo not shown) | 11.9%
CCN1CCN(c2ccc(NC(=O)c3ccc(C#N)cc3F)cc2Cl)CC1 | -72.1%
O=C(Nc1ccccc1O)c1cccc(S(=O)(=O)N2CCOCC2)c1 | 17.7%
O=c1[nH]cc(NCCNc2ncc(C(F)(F)F)cc2Cl)c(=O)[nH]1 | 3.6%
O=C1CSC(c2ccccc2)N1CCc1ccccc1 (stereo not shown) | 1.82%
Cc1nccnc1Sc1ccccc1 | 22.4%
O=C(COc1ccc(Cl)cc1)NC1CC1 | 5.47%
COc1ccc(CNC(=O)C2(CC3CC(c4ccccc4)=NO3)CCN(C(=O)CCCCCBr)CC2)cc1 (stereo not shown) | -76.9%
CCCCn1c(=O)c(C(=O)OCC)c(O)c2ccccc21 | 2.18%
CCCCC[C@H]1CN(Cc2ccc(OC)cc2)C(=O)[C@@H]1CC(=O)NCc1ccccc1 | -38.6%
CCNC(=S)N1CCN(Cc2ccccc2)CC1.O=C(O)C(=O)O | -59.9%
COC(=O)Cn1cnc2sc(C)c(S(=O)(=O)N3CCN(c4ccccc4OC)CC3)c2c1=O | -5.55%
CCOC(=O)N1CCN(Cc2nc3cc(NC(=O)c4cccs4)ccc3n2C)CC1 | -74.7%

Structure (SMILES) | hERG current change (%, negative = inhibition) at 10uM
CC(=O)c1cccc(NC(=O)C(C)OC(=O)Cc2c[nH]c3ccccc23)c1 (stereo not shown) | -2.32%
COc1ccc(-n2cc(CNC3CCOCC3)c(-c3cccc(F)c3)n2)cc1 | -48.2%
COc1cc(CNCc2ccccn2)ccc1OCc1ccccc1Cl.Cl | -58.3%
CN(C)S(=O)(=O)c1ccc(N2CCCC2)c(C(=O)Nc2cccc(F)c2)c1 | 0.224%
CCOc1cc(CNCCCN2CCOCC2)cc(Cl)c1OCC(=O)NC(C)(C)C.Cl | 5.38%
O=C(O)[C@@H](c1ccccc1)N1Cc2ccccc2C1=O | 17.2%
Cc1cccc(N2CCN(CC(=O)NCC3CCCCC3)CC2)c1C.Cl | -6.63%
Cc1cccc(C)c1NC(=O)CNC(=O)C1CCCC1 | 2.19%
COc1ccc2cc(C(c3nnnn3C3CCCC3)N3CCOCC3)c3nnnn3c2c1 (stereo not shown) | -51.7%
O=C(O)c1cccc(S(=O)(=O)N2CCCC(c3nc4c(nnn4Cc4ccc(F)cc4)c(=O)[nH]3)C2)c1 (stereo not shown) | -15.3%
Cc1nc(-c2ccncc2)nc(NCCNc2ncccc2C(F)(F)F)c1Cl | 6.57%
Cc1nccn1CC(O)COc1ccccc1 (stereo not shown) | -0.412%
O=C(CCCN1C(=O)/C(=C/c2ccc(F)cc2)SC1=S)NCCCn1ccnc1 | -71%
COC(=O)c1c(N)n(CCCN2CCOCC2)c2nc3ccccc3nc12 | -29.9%
Cc1cccc(NC(=O)CN2CCN(C(=O)C3CCN(C(=O)/C=C/c4ccccc4)CC3)CC2)c1C | -73.9%
CC(C)NCC(=O)Nc1c2c(nc3ccccc13)CCC2.O=C(O)C(=O)O | 6.26%
COc1cccc(C(=O)Nc2ccc(NC(=O)c3ccco3)cn2)c1 | -15.1%
O=C(O)C1CCN(C(=O)Cc2ccccc2)CC1 | 6.27%
NC(=NC(=O)c1ccc(OCC(F)(F)F)nc1)c1ccc(Cl)cc1 | 17.9%
CCOC(=O)N1CCN(CCC(=O)c2ccc(Br)cc2)CC1.Cl | -64.6%
COc1ccc(C(=O)C2CCCN(C(=O)Cn3nc(C)cc3C)C2)cc1F (stereo not shown) | -17.4%
O=C(COc1cccc2c1CCN(Cc1ccccc1F)C2=O)N1CCCCC1 | -43.4%

Structure (SMILES) | hERG current change (%, negative = inhibition) at 10uM
Cc1ccc(NC(=O)COc2ccc(-n3ccnc3)cc2)cc1Cl | -33.6%
O=C(COc1ccc2c(c1)CCC2)N1CCN(c2ccc(F)cc2)CC1 | -2.53%
CC(=O)Nc1ccc(N(C(=O)Cc2c[nH]c3ccccc23)C(C(=O)NC2CCCCC2)c2ccco2)cc1 (stereo not shown) | -13.1%
OCCC1CN(Cc2cnn(-c3ccccc3Cl)c2)CCN1Cc1ccsc1 (stereo not shown) | -11.7%
CCOc1ccc(CN2CCN(Cc3ccsc3)C(CCO)C2)cc1CO (stereo not shown) | -39.4%
COc1ccc(CCN(C)C(=S)Nc2ccc(SC(F)F)cc2)cc1OC | -74.7%
COc1ccc(C(CC(=O)N2CCC3(CC2)OCCO3)NS(=O)(=O)c2ccc(F)cc2)cc1 (stereo not shown) | -2.22%
Cc1ccccc1NC(=S)NCC1CCN(C(C)c2ccccc2)C1 (stereo not shown) | 6.64%
Cc1cc(OCc2nn[nH]n2)c2c3c(c(=O)oc2c1)CCC3 | 3.12%
CC1CCN(CCCNC(=O)CN2C(=O)CSc3ccc(S(=O)(=O)N4CCOCC4)cc32)CC1 | 6.31%
CCOc1cccc(C(=O)NC(=S)Nc2cccc(C)c2)c1 | 6.87%
CCCC(=O)N/C(N)=N/c1nc(C)c2cc(C)ccc2n1 | -23.8%
O=C(CSc1ccccc1)N(c1ccc(Br)cc1)c1nccs1 | 10.8%
COc1ccc(C(CNC(=O)c2ccc(-c3ccccc3Cl)o2)N2CCOCC2)cc1 (stereo not shown) | -23.7%
COCCN(CCOC)C(=O)c1ccc(CSc2nc3ccccc3s2)cc1 | -21.8%
c1ccc(Nc2nc(N3CCCC3)nc(N3CCCC3)n2)cc1 | 13.1%
CCN1CCN(CCNC(=O)Nc2ccc([N+](=O)[O-])cc2)CC1 | -12.2%
O=C(OCc1ccccc1)C1=NNC2C(=O)N(Cc3ccccc3)C(=O)C12 (stereo not shown) | 16.2%
CC(C)(C)C(=O)Cn1ncc(N2CCOCC2)c(Cl)c1=O | -71.9%
CCc1ccc2[nH]c(=O)c(CN(CCN(CC)CC)C(=O)Nc3ccccc3OC)cc2c1 | -76.5%
NC(=O)COc1ccc2oc(=O)cc(-c3cc4ccccc4o3)c2c1 | 7.27%
COc1cc2c(c(O)c1OC)C(=O)C(OC)CCC2 (stereo not shown) | -3.32%

Structure (SMILES) | hERG current change (%, negative = inhibition) at 10uM
CCc1nnc(NC(=O)c2sc3nc4c(cc3c2N)CCCCCC4)s1 | 4.75%
CN(C)S(=O)(=O)c1ccc(C(=O)Nc2nnc(-c3cccs3)o2)cc1 | 31.7%
COc1cc(C2NC(=O)CCC2[N+](=O)[O-])cc(OC)c1OC (stereo not shown) | 29.6%
Cc1ccc(N2CCN(CC(O)COc3ccc([N+](=O)[O-])cc3)CC2)cc1 (stereo not shown) | -76.4%
O=[N+]([O-])c1ccccc1S(=O)(=O)NCCSc1ccccc1 | 4.87%
COc1cc2c(cc1OC)CN(c1nc(CN3CCOCC3)nc3sc4c(c13)CCCC4)CC2 | -73.6%
O=C(COc1ccc(Cl)cc1)Nc1cc2c3c(c1)CC(=O)N3CCC2 | -57.1%
COc1ccc(Cn2c(CCC(=O)Nc3ccccc3)nc3cccnc32)cc1 | -9.7%
CCOC(=O)c1c(CN2CCCCC2)oc2ccc(OC)cc12 | -61.6%
O=C(c1cccc(S(=O)(=O)N2CCCCC2)c1)N1CCN(c2ccccc2)CC1 | -73.1%
COCC(=O)N1CCC(Oc2ccc(C(=O)N(C)CCCC3CCCC3)cc2)CC1 | -26.9%
CC(C)c1ccc(NC(=O)C2CSC3(C)CCC(=O)N23)cc1 (stereo not shown) | 2.4%
CCOC(=O)Cc1csc(NC(=O)c2cc(OC)cc(OC)c2)n1 | -10.6%
CCOc1ccccc1N1CC(C(=O)Nc2c(C)n(C)n(-c3ccccc3)c2=O)CC1=O (stereo not shown) | 20.7%
O=C(CCl)Nc1nc(-c2ccco2)c(-c2ccco2)s1 | -10.1%
N#Cc1c(N)nc2c(c1-c1ccccc1)CCCC2 | -1.63%
COc1cccc(-c2nn(-c3ccccc3)cc2C(=O)O)c1 | 1.11%
Cc1cccc(CN2CCc3c([nH]c4ccccc34)C2)c1 | -33.4%
O=C(NCCc1ccccc1)C1CCN(S(=O)(=O)c2cccc3nonc23)CC1 | -10.5%
CCCCn1c(O)c(/C(C)=N/NC(=O)Nc2ccccc2)c(=O)[nH]c1=O | 7.7%
CNCC[C@H](Oc1cccc2ccccc12)c1cccs1 | -37.8%
CCOc1c(Cl)cc(CNCc2ccccn2)cc1OC.Cl | -18.7%
